Bioassay records as filed in PubChem.
HT1080 IDH1KD tx: qHTS for induction of synthetic lethality in tumor cells producing 2HG: qHTS for the HT-1080-IDH1KD cell line; HT-1080 IDH1 knockdown viability, ATP luminescence, 48 h; Potency, µM (titrated, usually from 46.1 µM), hits mostly cytotoxic; 360,000 compounds, 2% hits; AID 686971, 2013
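Using the IDH1-knockdown HT-1080 line run in the same batch and compound series as the NT line, viability after 48 h at 37 °C was determined by CellTiter-Glo luminescence and expressed as % activity.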
KB-3-1 tox: qHTS assay for MDR1-selective chemotherapeutics: Primary screen using the parental adenocarcinoma cell KB-3-1 | KB-3-1 viability, CellTiter-Glo ATP luminescence, 72 h | Potency, µM (top dose mostly 46.1 µM), most hits filed as cytotoxic | 400,000 compounds, 1.4% hits | AID 1347075, 2019; note: nearly all actives have a fitted effect of over 60% in size
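Luminescent ATP read-out (CellTiter-Glo) measures survival of drug-naive KB-3-1 cells after 72 h compound exposure at 37 °C. Titration series was screened from lowest to highest concentration, with DMSO vehicle plates as background controls.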
KB-V1 MDR tox: qHTS assay for MDR1-selective chemotherapeutics: Primary screen using the drug-selected MDR subline cells KB-V1. KB-V1 MDR cells viability, CellTiter-Glo, 72 h. Potency, µM (highest dose often 46.1 µM), usual class: cytotoxic. 400,000 compounds, 3.4% hits. AID 1347076, 2019; note: nearly all actives have a fitted effect of over 60% in size
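In this primary screen, KB-V1 cells overexpressing P-gp are incubated with library compounds (lowest to highest concentration) for 72 h at 37 degrees C before a luminescent ATP viability read.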
HT1080NT lethal: qHTS for induction of synthetic lethality in tumor cells producing 2HG: qHTS for the HT-1080-NT fibrosarcoma cell line; 360,000 compounds, 1.6% hits; Potency, µM (series often up to 46.1 µM), usual class: cytotoxic; HT-1080-NT fibrosarcoma viability, CellTiter-Glo ATP luminescence, 48 h;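 note: NT is the 2HG producing partner of a matched IDH1 knockdown line; nearly all actives have a fitted effect of over 55% in size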
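HT-1080-NT fibrosarcoma cells (2HG-overproducing), 750 cells/well in RPMI with 5% FBS, dosed after 2 h and incubated 48 h at 37C. CellTiter-Glo luminescence normalized to DMSO and no-cell wells; concentration-response curves fitted and classed.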
Each line names hits and unclear results; the compound was inactive in the other large screens. This is a sample that favours compounds with a hit; in the whole collection about 5.7% have one here. Calls come from the whole dose curve; as a rule, active = well fitted curve in the direction sought with a large enough effect; inconclusive = small, poorly fitted or top-dose-only effect, or another doubt; inactive = no such curve, though single readings can be large; an effect the other way counts as inactive or inconclusive.

COC(=O)c1sccc1S(=O)(=O)N(CC(=O)Nc1cccc(C)c1C)c1ccc(C)c(C)c1	KB-3-1 tox inconclusive (no result: HT1080 IDH1KD tx, HT1080NT lethal)
C(=N\NC(=Nc1ccccc1)c1ccccn1)/c1ccccn1	KB-3-1 tox inconclusive, KB-V1 MDR tox 16µM
Cc1ccc(-c2cc(C(=O)N/N=C/C(Br)=C/c3ccccc3)n[nH]2)o1	HT1080 IDH1KD tx 20.6µM, KB-V1 MDR tox inconclusive, HT1080NT lethal 20.6µM
COc1cc(Cl)c(NC(=O)CN(C)S(=O)(=O)c2ccc3[nH]c4c(c3c2)CCCC4)c(OC)c1	none (no result: HT1080 IDH1KD tx, HT1080NT lethal)
CN1/C(=C\C(=S)NC(=O)c2cccc(Br)c2)C(C)(C)c2ccccc21	HT1080 IDH1KD tx inconclusive, KB-3-1 tox inconclusive, KB-V1 MDR tox 8.2µM
Cc1ccccc1CNC(=O)C1CCCCN1S(=O)(=O)c1ccc(F)cc1 (configuration not stated)	none (no result: HT1080 IDH1KD tx, HT1080NT lethal)
COc1ccc(C(=O)NN(C)c2nc(-c3ccccc3)nnc2C(F)(F)F)cc1	none
CCOc1ccccc1CNC(=O)C1CCN(c2nnc(C)c3c(C)n(-c4ccc(C)cc4)nc23)CC1	HT1080 IDH1KD tx 13µM, KB-3-1 tox inconclusive, HT1080NT lethal inconclusive
Cc1ccc(-c2nc3cccc(C)n3c2Nc2ccc(F)cc2)o1	none (no result: KB-3-1 tox, KB-V1 MDR tox)
COc1ccc(NC(=O)Cn2cc(C(=O)C3CCCCC3)c3ccccc32)cc1	none (no result: HT1080 IDH1KD tx, HT1080NT lethal)
CCn1c2ccccc2c2cc(NC(=O)COc3ccc(OC)cc3)ccc21	HT1080NT lethal inconclusive
CCc1ccc(OCC(=O)N2c3ccccc3CCc3ccccc32)cc1	KB-3-1 tox inconclusive, KB-V1 MDR tox 18µM
CC12CCC(O)CC1=CCC1C2CCC2(C)C1CCC21CCC(=O)O1 (configuration not stated)	KB-3-1 tox inconclusive, KB-V1 MDR tox 20.6µM
Cc1nc(N2CCOCC2)c2oc3ccccc3c2n1	KB-V1 MDR tox 14.6µM
CC(C)Cc1ccc(CN2CCCC(NC(=O)c3cnc4ccccn4c3=O)C2)cc1 (configuration not stated)	KB-3-1 tox 16µM, KB-V1 MDR tox inconclusive
O=C1CCC[C@@H]2CC(N(Cc3cc4ccccc4s3)c3ccccc3)C[C@@H]3CCN1[C@H]23 (some centres not stated)	none (no result: HT1080 IDH1KD tx, HT1080NT lethal)
Cc1ccc(C(=O)N2CCN(c3ccc(NC(=O)c4ccc5c(c4)OCCO5)cc3)CC2)cc1	KB-3-1 tox inconclusive, KB-V1 MDR tox inconclusive
CCOC(=O)c1c(NC(=O)COc2ccc(Cl)cc2C)sc(C(C)=O)c1C	none (no result: HT1080 IDH1KD tx, HT1080NT lethal)
COc1cc2c(cc1OC)C1=C(C#N)CN(C3CCCCC3)CN1CC2	KB-V1 MDR tox 21µM
CCOc1ccc2c(c1)C(=O)C(=O)N2CC1COc2ccccc2O1 (configuration not stated)	KB-3-1 tox 13µM
CCc1nc2ccc(C(=O)NCc3ccc(OC)cc3)cn2c1N(CCC(C)C)CCN(C)C	HT1080 IDH1KD tx inconclusive, HT1080NT lethal inconclusive
COc1cc(C(=O)Nc2ccc3c(c2)nc(C)n3C)cc(OC)c1OC	HT1080 IDH1KD tx 9.2µM, KB-3-1 tox 4.11µM, HT1080NT lethal 6.51µM
Cc1cc(C)c(NC(=O)Cn2nc(-c3ccncc3)ccc2=O)c(C)c1	none (no result: HT1080 IDH1KD tx, HT1080NT lethal)
CCOC(=O)c1[nH]c2c(c1Cc1ccccc1)C(=O)CC(c1ccc(Cl)cc1)C2 (configuration not stated)	KB-V1 MDR tox inconclusive (no result: HT1080 IDH1KD tx, HT1080NT lethal)
COc1ccc(NC(=S)NNC(=O)c2ccccc2OC(F)F)cc1	HT1080 IDH1KD tx 3.55µM, HT1080NT lethal 3.55µM
Cc1[nH]c2ccccc2c1/C=C/C(=O)c1ccccc1	HT1080 IDH1KD tx inconclusive, KB-3-1 tox inconclusive, KB-V1 MDR tox inconclusive
COc1ccc(N(CC(=O)NC2CCCCCC2)S(=O)(=O)c2c(C)nn(C)c2C)cc1	KB-3-1 tox inconclusive, KB-V1 MDR tox 8.2µM
CCC(=O)OCCNc1cc(SCCC(=O)OC)c2nonc2c1[N+](=O)[O-]	HT1080 IDH1KD tx inconclusive, HT1080NT lethal inconclusive
CN(Cc1cccs1)c1ncnc2ccc(-c3ccc4cnn(C)c4c3)cc12	KB-3-1 tox inconclusive (no result: HT1080 IDH1KD tx, HT1080NT lethal)
CCS(=O)(=O)Nc1cc(-c2cn3ccc(C)cc3n2)ccc1C	none (no result: HT1080 IDH1KD tx, HT1080NT lethal)
Cn1c(=O)c2c(nc(CN3CCc4ccccc4C3)n2Cc2ccccc2)n(C)c1=O	KB-3-1 tox 12µM
CC(CCC(C)C(C)(C)C)[C@@H]1CC[C@H]2C3C[C@H](OS(O)(=S)=S)[C@H]4C[C@H](OS(O)(=S)=S)[C@@H](OS(O)(=S)=S)C[C@]4(C)[C@H]3CC[C@]12C (some centres not stated) (tested in a mixture with another compound)	HT1080 IDH1KD tx inconclusive, HT1080NT lethal 9.2µM
COc1cccc(Cn2c(=O)n(-c3ccc(Br)cc3F)c(=O)c3sc4ccccc4c32)c1	none (no result: HT1080 IDH1KD tx, HT1080NT lethal)
COc1cc(NC(=O)C2=C(N3CCOCC3)/C(=C\c3ccc(N(C)C)cc3)CCC2)cc(OC)c1OC	HT1080 IDH1KD tx 29µM, KB-3-1 tox 12µM, KB-V1 MDR tox 2.6µM, HT1080NT lethal inconclusive
COc1ccc(-c2nc3ccc(NC(=O)COC(C)=O)cc3c(=O)n2Cc2ccccc2)cc1COc1ccc(NC(C)=O)cc1	none (no result: KB-3-1 tox, KB-V1 MDR tox)
CCOC(=O)c1c(NC(=O)CSc2nncs2)sc(C)c1-c1ccccc1	HT1080 IDH1KD tx inconclusive, KB-3-1 tox inconclusive, KB-V1 MDR tox 7.3µM
Cc1cc(C)cc(-n2c(SCC(N)=O)nc3c([nH]c4ccccc43)c2=O)c1	none (no result: HT1080 IDH1KD tx, HT1080NT lethal)
C/C(CC(=O)Nc1ccc([N+](=O)[O-])cc1)=N\NC(=O)c1ccccc1O	none
COc1ccc(C(=O)N(Cc2ccccc2)Cc2cc3cc4c(cc3[nH]c2=O)OCCO4)cc1	KB-3-1 tox 8.9µM, KB-V1 MDR tox 11µM, HT1080NT lethal inconclusive
Fc1ccccc1NC(=S)N1CCN(c2ccccn2)CC1	KB-V1 MDR tox 21µM
O=C1c2cccc3cccc(c23)C(=O)N1c1nccs1	none
C=C1C=C(C(F)F)n2ncc(C(=O)Nc3cccc(CC)c3)c2N1	KB-V1 MDR tox inconclusive (no result: HT1080 IDH1KD tx, HT1080NT lethal)
COc1ccc(CNC(=O)c2cccc(C)c2[N+](=O)[O-])cc1	KB-V1 MDR tox 23µM
Cc1ccc(OCCCNCCO)c(Br)c1	HT1080 IDH1KD tx 21µM, HT1080NT lethal inconclusive
Cn1c(=N)n(CC(O)c2cccc3ccccc23)c2ccccc21 (configuration not stated)	KB-3-1 tox inconclusive, KB-V1 MDR tox inconclusive, HT1080NT lethal 23µM
O=C(c1ccc2c(=O)n(Cc3ccco3)c(=S)[nH]c2c1)N1CCN(Cc2ccc3c(c2)OCO3)CC1	none (no result: KB-3-1 tox, KB-V1 MDR tox)
Cc1ccccc1N(CC(=O)NCCSC1CCCCC1)S(=O)(=O)c1ccccc1	KB-3-1 tox inconclusive, KB-V1 MDR tox 10µM
